Compounds with a hit are over-represented: about 1.4% of the library has one in this group of screens.
MsrA act – bovine methionine sulfoxide reductase A activation; activation, % at 10.6 µM; 360,000 tested, 0.3% active; purified bovine MsrA, absorbance read-out; in the data active = activation above about 7.5%;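 also: 0% = vehicle and 100% = reference activator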
pCIP destab – p/CIP protein destabilization. decrease of EGFP signal, % at 10 µM. Q05BA5. 290,000 tested, 0.01% active. F442A p/CIP-EGFP cells, EGFP fluorescence, 16 h;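 active = EGFP signal decrease of at least 30% at 10 µM or well 3 SD below plate mean, unless failing retest; inactive = the rest, including hits failing retest or dose response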
14-3-3 Bad PPI – disrupts binding of bovine 14-3-3 zeta to phospho-Bad peptide; TR-FRET 14-3-3zeta/Dy647-pBad peptide displacement, 1 h; inhibition, % at 21.7 µM; 220,000 tested, 0.71% active; P63103;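 active = inhibition above about 70%, limit read from the data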;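 also: 0% = full 14-3-3 plus peptide FRET controls and 100% = background without 14-3-3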
Target sequence (P63103 whole entry, looked up): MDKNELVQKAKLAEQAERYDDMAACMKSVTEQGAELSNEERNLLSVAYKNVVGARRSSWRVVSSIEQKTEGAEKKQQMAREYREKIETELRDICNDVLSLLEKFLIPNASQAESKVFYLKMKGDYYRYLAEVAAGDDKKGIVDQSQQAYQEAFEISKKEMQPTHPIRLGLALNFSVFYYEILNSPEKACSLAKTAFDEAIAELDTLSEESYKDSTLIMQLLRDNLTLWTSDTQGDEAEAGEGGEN
MsrA inhibitor – inhibits bovine methionine sulfoxide reductase A. purified bovine MsrA, absorbance read-out. inhibition, % at 15.5 µM. 360,000 tested, 0.75% active. AID 651718; in the data active = inhibition above about 4.5%;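 also: 0% = vehicle wells with enzyme and 100% = reference inhibitor wells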
MsrA act confirm – confirmation of bovine methionine sulfoxide reductase A activators | shares compounds with MsrA act | purified bovine MsrA, absorbance read-out | activation, % at 10.6 µM | 1,000 tested, 12% active; in the data active = activation above about 4%;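 also: enzyme coupled to thioredoxin and thioredoxin reductase with NADPH; 0% = vehicle wells and 100% = reference activator wells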
* = called active by the depositor; . = not tested or not shown; ! = not confirmed by another sample.

SMILES	MsrA act	pCIP destab	14-3-3 Bad PPI	MsrA inhibitor	MsrA act confirm
Cn1c(=O)n(CC(=O)O)c(=O)c2c1nc1n2CCS1	8.5*!	-2.0	4.6	-0.9	-0.7
Cc1cc(F)ccc1S(=O)(=O)N1CCCOC1CNC(=O)C(=O)NCc1ccccn1 (stereo not drawn)	-1.7	-3.6	.	-0.7	.
O=C(N/N=C/c1ccc([N+](=O)[O-])s1)c1cccc(Br)c1	8.7*	-1.9	-1.2	0.6	6.6*
Oc1c(Br)cc(Br)cc1CNc1ccc(F)cc1	8.9*	0.5	-10.9	-0.3	-1.1
O=C(COC(=O)c1ccc([N+](=O)[O-])s1)NCc1ccc(F)cc1	26.4*	-2.5	-2.6	0.2	21.9*
N#C/C(=C\c1ccc(OCC(N)=O)cc1)C(=O)NC1CC1	13.2*	9.7	.	3.1	-1.1
COc1ccccc1C(=O)N1CCC2CCN(C(=O)c3ccccc3)C2C1 (stereo not drawn)	.	.	.	0.2	.
Nc1[nH]c(C(=O)c2ccc(Br)cc2)c(-c2ccccc2)c1C(=O)NCCc1c[nH]c2ccccc12	.	.	.	0.2	.
CCNC(=O)COC(=O)c1cc(C)n(-c2ccccc2)c1C	-2.1	-36.7	-7.7	-0.5	.
O=C(N/N=C/c1ccc(O)c2ncccc12)c1cccc(Br)c1	15.3*	-20.0	-30.7	3.0	-0.8
O=C(c1ccco1)N1CCN(CCCCOc2ccc(F)cc2)CC1	9.4*	-12.1	11.3	-1.0	-2.4
O=C(C(c1ccccc1)c1ccccc1)N1CCN(c2ccccn2)CC1	1.2	11.7	-3.4	0.8	.
C/C(=N\NC(=O)c1ccc(O)cc1)c1cc2ccccc2o1	-4.4	25.0	-14.4	4.6*	.
Oc1cccc(C(O)CNCc2ccc(-c3ccccc3)cc2)c1 (stereo not drawn)	-1.3	-2.6	77.4*	1.0	.
Cc1ccc(S(=O)(=O)N2CCN(C(=O)COC(=O)COc3ccccc3)CC2)cc1	9.9*	1.4	-3.1	0.3	-3.7
CCOC(=O)c1cccc(NC(=O)c2cnc3ccccc3n2)c1	12.8*	-1.1	4.6	-1.1	-0.7
CCc1cc2c(=O)n(CCC(C)C)c(=S)[nH]c2s1	15.4*	-2.4	-9.5	0.8	-1.4
COc1ccc(/C=N/Nc2cc(C)nc(NS(=O)(=O)c3ccc(C)cc3)n2)cc1	-2.0	-3.1	3.8	2.9	.
O=c1c2ccc([N+](=O)[O-])cc2ncn1CCOc1cccc(Br)c1	7.8*	0.8	-6.9	0.0	-2.1
CCOCCC(=O)Nc1ccc2c(c1)c(=O)n(C)n2-c1ccccc1F	10.4*	.	.	0.3	0.4
O=C(O)CC(c1ccc(Br)cc1)N1Cc2ccccc2C1=O (stereo not drawn)	-3.8	1.3	.	-0.8	.
CC(C)c1ccc(/C=C2\SC(N3CCCC3)=NC2=O)cc1	-1.7	-3.5	1.5	3.2	.
COc1ccc(/C=C/C(=O)N2CCN(c3ccccc3)CC2)cc1S(=O)(=O)N1CCOCC1	8.8*	-9.4	-8.1	2.5	2.2
CCN(CC)C1=N/C(=C\c2ccc(OC)cc2)C(=O)N1c1ccccc1	19.9*	-10.5	-16.1	0.8	0.1
O=C(Nc1ccc2c(c1)OCCO2)NC12CC3CC(CC(C3)C1)C2	9.1*	6.9	7.4	0.2	0.8
SMILES	MsrA act	pCIP destab	14-3-3 Bad PPI	MsrA inhibitor	MsrA act confirm
CN(C)CCNC(=O)c1cccc(-c2cnc3c(NC=O)cc(-c4ccc(S(C)(=O)=O)cc4)cn23)c1	8.0*	.	.	0.8	-0.5
Cc1cc(C)nc(NS(=O)(=O)c2ccc(NC(=O)c3nn(-c4ccccc4)ccc3=O)cc2)n1	13.7*	-5.8	.	-0.2	-4.3
c1cc2c(cc1-c1[nH]ncc1CN1C[C@H]3CC[C@H]1C3)OCO2	12.2*	-4.2	-3.1	0.5	-2.1
COc1ccccc1NC(=O)COC(=O)c1ccc([N+](=O)[O-])s1	33.0*	-5.4	-13.1	2.2	18.4*
O=C(c1cccs1)N1CCN(Cc2ccccc2)CC1	-7.3	-0.4	4.9	0.9	.
O=C(CC1CCCC1)N[C@@H](Cc1cccnc1)C(=O)N1CCC[C@H]1C(=O)NC1CCCC1	.	.	.	0.0	.
CN1CCCCC(NC(=O)c2ccc3ccccc3c2)C1=O (stereo not drawn)	.	.	.	-0.4	.
CCCN1CCN(C(=O)c2noc3c2COc2ccc(C)cc2-3)CC1	8.0*	-1.0	.	0.2	-2.2
CCc1cc2ccc(C)cc2nc1SCC(=O)Nc1cc(C)on1	-1.3	1.2	1.8	0.5	.
Cc1ccccc1-c1cc(C(=O)Nc2sc(C)c(C)c2C(N)=O)c2ccccc2n1	-8.8	-10.0	-10.7	2.1	.
COc1cccc(N2CCN(CC(=O)C34CC5CC(CC(C5)C3)C4)CC2)c1	-1.8	-0.4	-14.4	-0.8	.
CCc1nn(C(C)C(=O)Nc2cccc(C)c2C)c(=O)c2cc3occc3n12 (stereo not drawn)	8.4*	1.1	-6.7	0.0	-1.9
CN1CCN(C(=O)/C(=C/c2ccc(F)cc2)NC(=O)c2ccccc2)CC1	-1.8	-12.1	.	0.5	.
O=c1oc2ccccc2c2oc3cc(O)c(O)cc3c12	-4.4	6.6	14.9	0.8	.
C=CCN=C1NC(c2ccc(F)cc2)C(C(=O)OC)=C(C)N1Cc1ccccc1C(F)(F)F (stereo not drawn)	.	.	.	-0.1	.
Cc1nnc(N/N=C/c2cccc(C(F)(F)F)c2)n1N	13.2*	-8.0	.	-1.5	0.9
Cc1ccc(-c2ccnc(=S)[nH]2)cc1	9.4*	-9.0	11.2	-0.4	6.2*
CCN(CC)C(=O)c1sc2nc(Cc3ccccc3)[nH]c(=O)c2c1C	-9.8	-17.7	-2.0	0.6	.
CCOC(=O)CC(NC(=O)c1cccc2c1C(=O)N(Cc1cccnc1)C2)c1ccc(OCC)c(OC)c1 (stereo not drawn)	8.6*	-19.6	-3.0	-1.1	3.3
CC1=C(C(=O)OC2CCCCCCC2)C(c2cccc(O)c2)NC(=O)N1 (stereo not drawn)	8.9*	-6.7	-0.7	0.5	-0.9
COC(=O)c1ccc(/C=C2/SC(=S)N(CCC(=O)NCCCN3CCOCC3)C2=O)cc1	8.1*	-11.9	.	0.7	-3.2
O=C(N1CCOCC1)N1CCN(C(=O)N(c2ccccc2)c2ccccc2)CC1	7.9*	-8.4	0.1	2.4	-1.6
O=C(Nc1ccc2c(c1)OCCO2)Nc1ccc2c(c1)OCO2	-2.9	-6.0	-10.7	-0.4	.
Cc1ccc(N2CCN(C(=O)C(=O)c3ccc(F)c(F)c3)CC2)cc1	.	.	.	-0.1	.
Cc1cc(O)cc(=O)n1-c1cc(Cl)cc(Cl)c1	.	.	.	0.1	.
COC(=O)C1=C(C)N(Cc2ccccc2C(F)(F)F)C(=NCc2cc(OC)c(OC)c(OC)c2)NC1CCc1ccccc1 (stereo not drawn)	.	.	.	-0.7	.
CS(=O)(=O)Nc1ccc(C(=O)NCCSCc2c(F)cccc2Cl)cc1	8.3*	-12.0	-17.4	-1.2	1.2
C#CCOc1ccc2ccccc2c1/C=C(/C#N)c1ccc(C(=O)O)cc1	-4.5	-9.2	.	1.8	.
